The source of these data is PubChem BioAssay (NCATS).

Molecules are shown by their SMILES. Calls of active or inactive are those of the source. Calls come from the whole dose curve.

The nature of this experiment: qHTS drug screen for cell cycle checkpoint inhibitors in PARPi-resistant BRCA-mutant ovarian cancer cell lines. (AID 1963452). Conditions: PEO1/OlaR viability, CellTiter-Glo luminescence, 96 h; for Z-AUC: stronger effect = lower value. A digest of the protocol: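 PEO1, PEO4 and PEO1/OlaR ovarian cancer cells, 600 per well, exposed 96 h at 37C to a dilution series. Viability read by CellTiter-Glo luminescence, normalized to DMSO and empty wells; activity summarized as Z-AUC.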

[1] abbreviates: measured here: PEO1 parental Z-AUC.
Potency is the fitted concentration of half-maximal effect.

For `COc1cc2nccc(Oc3ccc(NC(=O)C4(C(=O)Nc5ccc(F)cc5)CC4)cc3)c2cc1OC`, the Z-AUC was -0.0071 (inactive). In addition, under setting [1], the Z-AUC stood at 0.252. For the same compound, where the note is “measured here: PEO4 Z-AUC”, the Z-AUC was -0.118.

Turning to `O=C(CCCCCCC(=O)Nc1ccc([C@H]2O[C@@H](CSc3nc(-c4ccccc4)c(-c4ccccc4)o3)C[C@@H](c3ccc(CO)cc3)O2)cc1)NO`, the Z-AUC is 0.612 (inactive). The Z-AUC under setting [1] was found to be 1.26. In addition, where the note is “measured here: PEO4 Z-AUC”, the Z-AUC was found to be 0.641.

For the compound `CC(=O)OCC(=O)[C@@]1(O)[C@H](C)C[C@H]2[C@@H]3C=C(C)C4=Cc5c(cnn5-c5ccccc5)C[C@]4(C)[C@@H]3[C@@H](O)C[C@@]21C`, the Z-AUC is -0.679 (inactive). Under setting [1], the Z-AUC stood at 0.732. Also, for the setting “measured here: PEO4 Z-AUC”, the Z-AUC is -0.158.

As to `CC1(C)CC(=O)c2c(C(F)(F)F)nn(-c3ccc(C(N)=O)c(NC4CCC(OC(=O)CN)CC4)c3)c2C1` (configuration not stated), the Z-AUC was -1.29 (inactive). In addition, under setting [1], the Z-AUC is -0.877. The Z-AUC (measured here: PEO4 Z-AUC) is -0.312.

Take `COCCOc1ccc2c(c1)ncn2-c1ccc2cccc(N3CCC(N)CC3)c2n1`: the Z-AUC is 0.074 (inactive). In addition, under setting [1], the Z-AUC was 0.935. Moreover, the Z-AUC (measured here: PEO4 Z-AUC) is 0.806.

Regarding `NC(=O)c1c(OCc2c(F)cc(Br)cc2F)nsc1NC(=O)NCCCCN1CCCC1`, the Z-AUC was 0.49 (inactive). The Z-AUC under setting [1] came out at 0.803. Besides, for the setting “measured here: PEO4 Z-AUC”, the Z-AUC came out at 0.754.

As to `COc1ccc(F)c(F)c1C(=O)c1cnc(NC2CCN(S(C)(=O)=O)CC2)nc1N`, the Potency was 871 nM (active). Also, the Z-AUC under setting [1] was -1.69. Also, the Z-AUC (measured here: PEO4 Z-AUC) is -1.31.

As to `Cn1cc(-c2[nH]c3cc(NC(=O)[C@H](N)C4CCCCC4)cc4c3c2C=NNC4=O)cn1`, the Z-AUC was -0.173 (inactive). The Z-AUC under setting [1] was -0.184. For the same compound, the Z-AUC (measured here: PEO4 Z-AUC) was -0.421.

Consider `CCCCCCCCCC(=O)N[C@@H](Cc1c[nH]c2ccccc12)C(=O)N[C@H](CC(N)=O)C(=O)N[C@@H](CC(=O)O)C(=O)N[C@@H]1C(=O)NCC(=O)N[C@@H](CCCN)C(=O)N[C@@H](CC(=O)O)C(=O)N[C@H](C)C(=O)N[C@@H](CC(=O)O)C(=O)NCC(=O)N[C@H](CO)C(=O)N[C@@H]([C@@H](C)CC(=O)O)C(=O)N[C@@H](CC(=O)c2ccccc2N)C(=O)O[C@@H]1C`, for which the Z-AUC was -0.7 (inactive). Further, under setting [1], the Z-AUC was -0.476. In addition, the Z-AUC (measured here: PEO4 Z-AUC) was -0.85.

Turning to `Cc1[nH]nc2ccc(-c3cncc(OC[C@@H](N)Cc4ccccc4)c3)cc12`, the Z-AUC is -1.08 (inactive). Moreover, the Z-AUC under setting [1] is -1.59. Under “measured here: PEO4 Z-AUC”, the Z-AUC was -1.81.

For the compound `Cc1cc(Nc2cc(CN3CCOCC3)c3nc(C)c(Cc4ccc(Cl)cc4F)n3n2)n[nH]1`, the Z-AUC is -0.469 (inactive). Moreover, the Z-AUC under setting [1] was -0.486. The Z-AUC (measured here: PEO4 Z-AUC) is -1.95.

On to `Cc1nc(N)ncc1-c1nc(N2CCOCC2)c2sc(C(C)(C)O)cc2n1`, for which the Z-AUC is 0.231 (inactive). Besides, under setting [1], the Z-AUC worked out at 0.219. Moreover, the Z-AUC (measured here: PEO4 Z-AUC) amounted to 0.116.

For the compound `OCc1ccc(-c2ccc(-c3ccc(CO)s3)o2)s1`, the Z-AUC was 1.64 (inactive). Further, under setting [1], the Z-AUC worked out at 1.79. Also, for the setting “measured here: PEO4 Z-AUC”, the Z-AUC amounted to 1.79.

For `CNC(=O)c1c(F)cccc1Nc1nc(Nc2cc3c(cc2OC)CCN3C(=O)CN(C)C)nc2[nH]ccc12`, the Z-AUC is -0.375 (inactive). Under setting [1], the Z-AUC was -0.266. Moreover, the Z-AUC (measured here: PEO4 Z-AUC) is -0.708.

Regarding `CC1(O)CC(c2nc(-c3ccc4ccc(-c5ccccc5)nc4c3)c3c(N)nccn23)C1` (configuration not stated), the Z-AUC was -2.04 (inactive). For the same compound, the Z-AUC under setting [1] was -0.993. Besides, for the setting “measured here: PEO4 Z-AUC”, the Z-AUC is -1.72.

For `COc1cc(C(C)C)c2c(c1)S(=O)(=O)N(COc1cc(=O)n3cccc(OCCN4CCCCC4)c3n1)C2=O`, the Z-AUC is 1.15 (inactive). Besides, the Z-AUC under setting [1] came out at 1.06. Moreover, the Z-AUC (measured here: PEO4 Z-AUC) was found to be 0.892.

As to `COc1ccc(CC2SC(=O)NC2=O)cc1C(=O)NCc1ccc(C(F)(F)F)cc1` (configuration not stated), the Z-AUC is 1.34 (inactive). The Z-AUC under setting [1] amounted to 1.11. The Z-AUC (measured here: PEO4 Z-AUC) was 1.12.

Take `CCc1cc2c(cc1N1CCC(N3CCOCC3)CC1)C(C)(C)c1[nH]c3cc(C#N)ccc3c1C2=O`: the Z-AUC was 0.0393 (inactive). For the same compound, the Z-AUC under setting [1] is -0.229. Also, the Z-AUC (measured here: PEO4 Z-AUC) is -0.554.

As to `Cc1cnc(-c2cnc(NCCNc3ccc(C#N)cn3)nc2-c2ccc(Cl)cc2Cl)[nH]1`, the Z-AUC is 1.35 (inactive). Moreover, the Z-AUC under setting [1] was found to be 0.904. Further, the Z-AUC (measured here: PEO4 Z-AUC) was found to be 0.844.

On to `CN(C)Cc1c(C(=O)NCCOc2ccc(C(=O)NO)cc2)oc2ccccc12`, for which the Z-AUC is -0.744 (inactive). Under setting [1], the Z-AUC was -1.25. Also, for the setting “measured here: PEO4 Z-AUC”, the Z-AUC was -1.26.

`Cc1cc(C(=O)N2CCN(c3cccc(Cl)c3)CC2)n(-c2ccccc2)n1`: the Z-AUC was -1.51 (inactive). Further, the Z-AUC under setting [1] is -1.82. Moreover, for the setting “measured here: PEO4 Z-AUC”, the Z-AUC is -1.79.

As for `CC(C)c1noc(N2CCC(COc3ccc(-c4ccc(S(C)(=O)=O)cc4)nc3)CC2)n1`, the Z-AUC was -0.00574 (inactive). Under setting [1], the Z-AUC is -0.198. Moreover, under “measured here: PEO4 Z-AUC”, the Z-AUC is 1.01.

Regarding `Nc1nccc(Oc2ccc(NC(=O)c3c[nH]cc(-c4ccc(F)cc4)c3=O)cc2F)c1Cl`, the Z-AUC was -0.747 (inactive). Besides, the Z-AUC under setting [1] was -0.587. In addition, the Z-AUC (measured here: PEO4 Z-AUC) was -1.14.

For `Nc1ccc(C(=O)c2cc3c(ccc4ccccc43)[nH]2)cc1`, the Z-AUC was -0.0185 (inactive). Further, the Z-AUC under setting [1] is -0.727. Also, the Z-AUC (measured here: PEO4 Z-AUC) is -0.792.

Take `Cc1ccc(C(N)=O)cc1Nc1nccc(-c2cn(C(C)C)c3cnccc23)n1`: the Z-AUC was -1.23 (inactive). Besides, the Z-AUC under setting [1] was -1.45. Also, the Z-AUC (measured here: PEO4 Z-AUC) is -1.25.

With `CCN1CCN(Cc2ccc(-c3cc4c(N[C@H](C)c5ccccc5)ncnc4[nH]3)cc2)CC1`, the Z-AUC is -1.03 (inactive). Under setting [1], the Z-AUC came to 0.0439. For the same compound, the Z-AUC (measured here: PEO4 Z-AUC) is -0.489.

Regarding `CN1CCN(c2ccc3nc(-c4c(N)c5c(F)cccc5[nH]c4=O)[nH]c3c2)CC1`, the Z-AUC is -0.169 (inactive). Besides, the Z-AUC under setting [1] was -0.682. Moreover, the Z-AUC (measured here: PEO4 Z-AUC) was -0.379.

Turning to `CNC(=O)c1ccccc1Nc1nc(Nc2ccc(N3CCOCC3)cc2OC)ncc1Cl`, the Z-AUC is 0.733 (inactive). Further, under setting [1], the Z-AUC came to 0.134. Besides, the Z-AUC (measured here: PEO4 Z-AUC) amounted to 0.16.

For the compound `CCn1cc(-c2ccnc3[nH]c(-c4cccc(CN(C)C)c4)cc23)c(-c2ccc(NC(=O)N(C)C)cc2)n1`, the Potency is 2450 nM (active). Also, the Z-AUC under setting [1] was -1.7. Further, the Z-AUC (measured here: PEO4 Z-AUC) was -1.88.

For the compound `NCC(=O)Nc1ccc(-n2nc(C(F)(F)F)cc2-c2ccc3c(ccc4ccccc43)c2)cc1`, the Z-AUC was 0.362 (inactive). In addition, the Z-AUC under setting [1] is -0.764. For the setting “measured here: PEO4 Z-AUC”, the Z-AUC was -0.389.

Consider `CNC(=O)c1nn(C)c2c1C(C)(C)Cc1cnc(Nc3ccc(N4CCN(C)CC4)cc3)nc1-2`, for which the Potency is 549 nM (active). Further, the Z-AUC under setting [1] is -1.22. Further, the Z-AUC (measured here: PEO4 Z-AUC) is -1.37.

As for `Cc1cn2cc(C(=O)N(C)CCO)cc(N[C@@H]3CCOc4cccc(C)c43)c2n1`, the Z-AUC was 1.4 (inactive). Moreover, the Z-AUC under setting [1] was 1.4. Where the note is “measured here: PEO4 Z-AUC”, the Z-AUC worked out at 1.61.

With `Cn1c(=O)n(-c2ccc(C(C)(C)C#N)cc2)c2c3cc(-c4cnc5ccccc5c4)ccc3ncc21`, the Potency is 2 nM (active). The Z-AUC under setting [1] is -1.42. Further, the Z-AUC (measured here: PEO4 Z-AUC) is -1.44.

Consider `CNC(=O)c1ccc(-c2cnc3ncc(Cc4ccc5ncccc5c4)n3n2)cc1F`, for which the Z-AUC is -0.273 (inactive). Besides, the Z-AUC under setting [1] is 1.03. Also, the Z-AUC (measured here: PEO4 Z-AUC) turned out to be 0.0538.
